Sa ugtP lethal – growth inhibition of S. aureus ugtP deletion strain; S. aureus RN4220 ugtP deletion, OD600 growth, 16 h; growth inhibition, % (concentration not given with the values); hit rate 0.54% among 330,000; AID 1259309; in the data active = growth inhibition above about 68%;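 also: plate controls were untreated wells for no effect and antibiotic for full effect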
DUSP3 inh – inhibitors of human VHR1 phosphatase (DUSP3); P51452; recombinant VHR phosphatase, pNPP absorbance; inhibition, % at 13.3 µM; hit rate 0.52% among 290,000; AID 1654; in the data active = inhibition above about 50%
Target sequence (P51452 whole entry, looked up): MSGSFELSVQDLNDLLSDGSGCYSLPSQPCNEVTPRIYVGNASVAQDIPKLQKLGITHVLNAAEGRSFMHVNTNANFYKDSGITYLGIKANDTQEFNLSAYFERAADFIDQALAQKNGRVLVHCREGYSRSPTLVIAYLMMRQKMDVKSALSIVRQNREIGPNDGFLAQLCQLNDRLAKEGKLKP
PrPC TRFRET – inhibitors of human cell surface prion protein PrPC. TR-FRET read-out. inhibition, % at 13.8 µM. hit rate 0.43% among 370,000. P04156; in the data active = inhibition above about 24%; also: 0% = median of the test wells and 100% = reference compound wells
Sa RN4220 lethal – kills Staphylococcus aureus RN4220; S. aureus RN4220 growth, OD600, 16 h; inhibition, % (no concentration beside the values); hit rate 0.33% among 330,000; in the data active = inhibition above about 85%;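 also: plate controls were untreated cells for no effect and reference antibiotic for full effect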
SARS 3CLpro inh – SARS-CoV 3CLpro protease inhibition; recombinant SARS-CoV 3CLpro, quenched FRET peptide cleavage; hit rate 0.14% among 290,000; P0C6X7; inhibition, % at 6 µM; in the data active = inhibition above about 12%
BJeLR viability – BJeLR cell viability loss; hit rate 0.17% among 300,000; inhibition, % (concentration not given with the values); BJeLR (HRASV12) viability, CellTiter-Glo ATP luminescence, 48 h; in the data active = inhibition above about 50%
Active calls of the source: *; . = no result given; ! = a repeat was not active. Rows were chosen to be rich in hits. Some 1.4% of all compounds tested hit in one or more screens of this group.

SMILES | Sa ugtP lethal | DUSP3 inh | PrPC TRFRET | Sa RN4220 lethal | SARS 3CLpro inh | BJeLR viability
COc1ccc(-c2c(C)n([O-])c3c([n+]2=O)CCCC3)cc1 | 4.2 | 51.5* | -16.2 | 0.4 | -0.8 | 5.8
Cc1c(CCOC(=O)C23CC4(C)CC(C)(CC(C)(C4)C2)C3)sc[n+]1CC(=O)c1ccccc1 | 100.5* | -0.4 | -7.0 | 98.1* | 0.8 | 6.1
O=c1oc2cc(Oc3ccc(C(F)(F)F)cc3[N+](=O)[O-])ccc2c2c1CCC2 | 7.2 | 25.5 | 6.5 | 6.8 | 5.4 | -9.0
CC1(C)C[C@H]2C=C(C=O)[C@]3(C=O)C[C@]3(C)[C@H]2C1 | . | 27.0 | -1.6 | . | 0.7 | 92.0*
CC[C@]12C(=O)N(C)CC(C3C(=O)N(C)C(=O)C31)N2C(=O)c1ccc(Cl)c(Cl)c1 (some centres undefined) | -11.4 | . | . | 2.6 | . | .
COC(=O)C1=C(c2cccc(OC)c2OC)CC2CCC1N2C(=O)NCc1ccc(C(F)(F)F)cc1 (centres undefined) | 1.4 | . | . | 5.2 | . | .
O=C(Cc1ccc([N+](=O)[O-])cc1)N/N=C/c1ccc([N+](=O)[O-])o1 | . | 9.6 | -37.1 | . | -0.3 | 55.4*
COC(=O)c1ccc(OCC2NCCc3cc(OC)c(OC)cc32)cc1 (centres undefined) | 4.2 | 55.7* | . | 0.7 | 1.3 | -7.6
CC(NC(=O)c1nc[nH]c1C(=O)NC(Cc1ccccc1)C(=O)OCc1ccccc1)C(=O)OC(C)(C)C (centres undefined) | -16.8 | . | . | 4.1 | . | .
Nc1c2ccccc2nc2ccccc12 | 2.8 | 20.1 | 12.1 | 0.8 | -2.4 | 88.6*!
COC(=O)C1=C(C(=O)OC)C2N(C)c3ccc(OC)cc3[C@@]23CC(C(=O)OC)N(S(=O)(=O)c2ccc([N+](=O)[O-])cc2)C3=N1 (some centres undefined) | 3.5 | . | . | 2.6 | . | .
CC(C)CC(C(=O)NC1CCCCC1)N(Cc1ccccc1)C(=O)c1snc(C(N)=O)c1N (centres undefined) | 10.4 | 58.5* | 1.8 | 0.3 | 1.6 | 1.0
CCC(C)NC(=O)N[C@@H](CCSC)C(=O)OC (some centres undefined) | -2.8 | 56.4* | -0.9 | 1.7 | 1.4 | -1.4
O=C1OC(c2ccccc2)(c2ccc3cc(O)ccc3c2)c2ccccc21 (centres undefined) | 92.9* | . | 14.7 | -17.7 | . | .
CCC1(CC)C(=O)C2=C3C(CC(C(=O)OC)=CC(C(=O)OC)C31)n1c(=O)n(C)c(=O)n1C2C (centres undefined) | 0.4 | . | . | 6.4 | . | .
O=C(C1=CC(c2ccc3c(c2)OCO3)CC(OCCCCO)O1)N1CCOCC1 (centres undefined) | -0.6 | . | . | 3.9 | . | .
C/C(CC(=O)NCc1ccco1)=N\NC(=O)c1ccc(Cl)cc1Cl | . | 52.0* | 5.8 | . | 3.1 | -5.3
CCOc1ccc(C(C(=O)Nc2ccc(F)cc2)N(C(=O)Cn2nnc3ccccc32)C2CC2)cc1 (centres undefined) | 8.1 | 10.2 | -0.4 | -2.7 | 4.9 | -0.1
COc1cccc(N2CCN(c3ncnc4c3[nH]c3ccc(F)cc34)CC2C)c1 (centres undefined) | -13.2 | 14.7 | 85.4* | 21.9 | 1.1 | 36.4
CCN1C(=O)NC(CCc2ccccc2)C(C(C)=O)C1C (centres undefined) | -1.9 | . | . | 4.8 | . | .
COc1cccc(/C=N/Nc2nc3ccccc3n3cnnc23)c1 | . | 51.3* | -8.0 | . | 4.0 | -2.9
O=C(c1ccc(Cl)cc1Cl)N1CCC(c2nc3c(nnn3Cc3ccco3)c(=O)[nH]2)CC1 | 31.7 | 27.7 | 1.2 | 6.3 | 1.0 | 4.0
O=C(NCc1cccnc1)C1CC=CC2CCN(Cc3ccc(Cl)c(Cl)c3)C(=O)C21 (centres undefined) | -9.8 | . | . | 6.3 | . | .
CSc1ccccc1C(=O)NCCCn1ccnc1 | 1.1 | 53.9* | -0.5 | 3.0 | 1.5 | 16.6
c1cncc(Nc2nc(-c3cccnc3)cs2)c1 | 43.9 | -2.6 | -3.6 | 5.7 | -1.2 | 4.5
SMILES | Sa ugtP lethal | DUSP3 inh | PrPC TRFRET | Sa RN4220 lethal | SARS 3CLpro inh | BJeLR viability
Cc1ccc(NS(=O)(=O)c2ccc3c(c2)NC(=O)CCS3)c(Cl)c1 | 89.8* | 12.3 | 14.0 | 96.3* | 0.2 | 0.0
Cc1ccc2nc3c(c(N)c2c1)CCN3c1ccccc1 | 1.7 | 11.3 | -6.1 | -2.4 | 5.8 | -3.0
O=C(NCCOc1ccc(F)cc1)C1CCC(=O)N(CCc2ccccn2)C1 (centres undefined) | 3.1 | 57.1* | -2.6 | -3.9 | -4.7 | 0.6
Cc1ccc(NN=C2CS(=O)(=O)N(C)c3ccsc32)cc1 | 92.7 | . | . | 98.8* | . | .
COc1ccc(CN2C(=O)/C(=C/c3ccc(-c4ccc(Cl)c(C(=O)O)c4)o3)SC2=S)cc1 | . | 10.8 | . | . | 3.3 | .
Clc1cccc(CNc2ccn3nc(-c4ccccc4)cc3n2)c1 | . | . | 10.2 | . | . | .
COc1ccccc1NS(=O)(=O)c1ccc2c(c1)OCCO2 | -6.0 | 57.5* | 7.4 | 2.2 | -4.3 | -1.9
O=C(N/N=C/c1cccc(Oc2ccccc2)c1)c1ccccc1F | . | -21.7 | 3.5 | . | 0.1 | -3.6
Cc1ccnc(NC(=O)c2ccc(COc3c(F)c(F)cc(F)c3F)o2)c1 | 3.7 | 58.2* | -3.7 | 5.5 | -5.5 | 2.5
COc1ccc(CN2CCOCC2)cc1 | -4.8 | 51.6* | -3.8 | -16.2 | 4.2 | -0.4
COC(CC(O)C(C)C(O)COCc1ccccc1)OC (centres undefined) | 0.1 | . | . | 4.4 | . | .
CC(=O)OC1C2C(CC(C)C3CCC(=O)[C@]31C)OC(=O)C2C (some centres undefined) | -0.7 | . | . | 8.7 | . | .
CC(=NN=C(N)SC1CC(=O)N(c2ccc(Cl)c(Cl)c2)C1=O)c1cccs1 (centres undefined) | 98.8* | . | . | 100.3* | . | .
CCCCn1c(NC(=O)c2ccccc2)c(C#N)c2nc3ccccc3nc21 | 38.0 | 32.6 | -6.5 | 54.1 | 1.7 | .
O=C1c2cccc3cc([N+](=O)[O-])cc(c23)C(=O)N1CCN1CCCC1 | . | 27.2 | -7.7 | . | -1.4 | 95.6*
CCCCCc1ccc(OCCCC[n+]2ccc(C)cc2)c(CCCCC)c1 | 100.0* | -0.1 | 16.7 | 98.9* | -0.7 | .
CCOC(=O)C(C#N)=CNc1ccccc1NS(=O)(=O)c1cccc(C(C)=O)c1 | 12.5 | . | . | 9.7 | . | .
CCc1nc(N)nc(N)c1-c1ccc(Cl)cc1 | 15.2 | 0.9 | -9.6 | 5.7 | 1.8 | 61.9*
CCOC(=O)c1c2c(n(C)c1C)C(=O)C(=O)c1ccc(Br)cc1-2 | 94.9* | . | -3.1 | 95.0* | -5.6 | 55.4*
COCC(=O)N(Cc1cc2ccc(C)c(C)c2n2nnnc12)C1CCCC1 | -3.1 | 54.4* | -0.2 | -0.4 | 1.8 | 3.2
